# From PMC5913336, “True equilibrium measurement of transcription factor-DNA binding affinities using automated polarization microscopy”
# Molecular target: T1, Slp1-FL (Drosophila melanogaster, UniProt P32030)
# T1 sequence: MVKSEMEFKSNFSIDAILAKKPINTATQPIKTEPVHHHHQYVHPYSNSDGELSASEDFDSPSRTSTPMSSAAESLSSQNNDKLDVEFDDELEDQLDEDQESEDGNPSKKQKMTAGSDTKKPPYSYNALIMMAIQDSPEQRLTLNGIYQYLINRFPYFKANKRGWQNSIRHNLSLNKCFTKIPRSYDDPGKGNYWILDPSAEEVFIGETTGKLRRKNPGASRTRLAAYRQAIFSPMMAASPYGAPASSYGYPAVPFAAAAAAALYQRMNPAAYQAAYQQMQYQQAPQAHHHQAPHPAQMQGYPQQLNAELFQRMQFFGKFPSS
# Test: FP; 33 mM phosphate pH 7.0, 90 mM NaCl, 0.01% Tween 20, 0.1 mM DTT, 0.5% agarose; room temperature
# Conditions: tags: N-GST (pGEX-6P-1, kept); dsDNA, one strand shown
Sequence,binding signal,Kd [µM]
ACGTGTGTACACTTA,7.74 Kd / Kd of best base at the position,
AAGTGTTTACACTTA,8.32 Kd / Kd of best base at the position,
ACGTGTTTACACTTG,1.73 Kd / Kd of best base at the position,
ACGTGTTTACAGTTA,2.11 Kd / Kd of best base at the position,
ACGTGCTTACACTTA,16.8 Kd / Kd of best base at the position,
ACGTGTTTACAATTA,2.79 Kd / Kd of best base at the position,
AGGTGTTTACACTTA,1.71 Kd / Kd of best base at the position,
ACGTGTTTACTCTTA,2.44 Kd / Kd of best base at the position,
ACGTGTTTCCACTTA,15.2 Kd / Kd of best base at the position,
ACGTGTTTTCACTTA,13 Kd / Kd of best base at the position,
ACCTGTTTACACTTA,3.03 Kd / Kd of best base at the position,
ACGTATTTACACTTA,3.26 Kd / Kd of best base at the position,
ACGTGTTTACGCTTA,1.83 Kd / Kd of best base at the position,
ACGTTTTTACACTTA,21.2 Kd / Kd of best base at the position,
ACGTGTCTACACTTA,22.3 Kd / Kd of best base at the position,
ACGTCTTTACACTTA,68.8 Kd / Kd of best base at the position,
ACGTGTTTACACTAA,10.7 Kd / Kd of best base at the position,
ACGTGTTTACATTTA,1.28 Kd / Kd of best base at the position,
ACGTGTTTAAACTTA,44.8 Kd / Kd of best base at the position,
ACGTGTTTACACTGA,1.18 Kd / Kd of best base at the position,

Sequence,binding signal,Kd [µM]
ACTTGTTTACACTTA,1.09 Kd / Kd of best base at the position,
ACGTGTTTACCCTTA,2.19 Kd / Kd of best base at the position,
CCGTGTTTACACTTA,1.25 Kd / Kd of best base at the position,
ACGGGTTTACACTTA,20.1 Kd / Kd of best base at the position,
ACGTGTTTACACTTA,,~0.017
ACGTGATTACACTTA,19 Kd / Kd of best base at the position,
ACGTGTTTACACCTA,2.68 Kd / Kd of best base at the position,
ATGTGTTTACACTTA,1.95 Kd / Kd of best base at the position,
ACGTGGTTACACTTA,14.4 Kd / Kd of best base at the position,
ACGAGTTTACACTTA,30.1 Kd / Kd of best base at the position,
ACGTGTTTACACTCA,3.73 Kd / Kd of best base at the position,
ACGTGTTTACACTTT,1.35 Kd / Kd of best base at the position,
ACGTGTATACACTTA,19.4 Kd / Kd of best base at the position,
TCGTGTTTACACTTA,1.19 Kd / Kd of best base at the position,
ACGCGTTTACACTTA,14.2 Kd / Kd of best base at the position,
ACGTGTTTAGACTTA,19.7 Kd / Kd of best base at the position,
ACATGTTTACACTTA,1.13 Kd / Kd of best base at the position,
ACGTGTTAACACTTA,14 Kd / Kd of best base at the position,
ACGTGTTTATACTTA,2.63 Kd / Kd of best base at the position,
